Compound activity deposited in PubChem by several laboratories.
Beta cell apopt = blocks beta cell apoptosis; INS-1E cytokine-induced death, ATP luminescence, 48 h; percent of positive-control rescue, neutral wells zero; protection from apoptosis, % (concentration not given with the values); hit rate 0.8% among 300,000; AID 435005;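 active means Every replicate reaches about 75%, or at least half do and their mean reaches it too, limit read from the data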;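 further: 0% = cytokine-treated negative control wells and 100% = positive control rescue; higher means more ATP so stronger rescue from cytokine killing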
Calb FLC = affects C. albicans growth with fluconazole | growth inhibition, % (concentration not given with the values) | hit rate 0.57% among 300,000 | C. albicans CaCi-2 (fluconazole-resistant clinical isolate) + fluconazole, Alamar Blue growth, 48 h;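 active means growth inhibition above about 58% in most replicates, limit read from the data, passing the limit was not always enough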;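 further: all wells also contain fluconazole at 8 µg/ml as a sub-toxic cotreatment; 0% = median of DMSO wells and 100% = median of geldanamycin control wells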
MPTP inh = blocks calcium-induced mitochondrial swelling | isolated mouse mitochondria, Ca2+ swelling absorbance, 30 min | hit rate 1.4% among 360,000 | inhibition, % at 10 µM;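 active means inhibition of 50% or more, scaled per plate between neutral and stimulator controls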;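 further: 0% = DMSO wells given calcium and 100% = 1 mM EGTA wells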
Mdm2 MdmX PPI = human Mdm2/MdmX binding inhibition; O15151+Q00987; SaOS-2 split-luciferase Mdm2/MdmX complementation, luminescence; inhibition, % at 8 µM; hit rate 3% among 330,000;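 active means inhibition of at least 50% at 8 µM in the primary screen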
Target sequence (O15151 whole entry, looked up): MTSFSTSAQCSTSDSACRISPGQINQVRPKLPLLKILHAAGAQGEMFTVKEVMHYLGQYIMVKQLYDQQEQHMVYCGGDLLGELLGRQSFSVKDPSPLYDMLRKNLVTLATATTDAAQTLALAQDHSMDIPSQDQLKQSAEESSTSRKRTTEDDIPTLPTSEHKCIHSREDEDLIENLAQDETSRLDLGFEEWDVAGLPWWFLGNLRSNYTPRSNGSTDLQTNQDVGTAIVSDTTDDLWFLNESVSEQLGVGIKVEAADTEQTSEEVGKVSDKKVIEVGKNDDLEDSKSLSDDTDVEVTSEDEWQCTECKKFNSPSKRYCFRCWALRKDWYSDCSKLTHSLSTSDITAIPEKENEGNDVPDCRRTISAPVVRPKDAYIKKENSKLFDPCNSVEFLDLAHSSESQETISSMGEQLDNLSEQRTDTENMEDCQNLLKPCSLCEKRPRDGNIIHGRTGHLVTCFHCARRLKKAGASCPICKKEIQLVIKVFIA
Target sequence (Q00987 whole entry, looked up): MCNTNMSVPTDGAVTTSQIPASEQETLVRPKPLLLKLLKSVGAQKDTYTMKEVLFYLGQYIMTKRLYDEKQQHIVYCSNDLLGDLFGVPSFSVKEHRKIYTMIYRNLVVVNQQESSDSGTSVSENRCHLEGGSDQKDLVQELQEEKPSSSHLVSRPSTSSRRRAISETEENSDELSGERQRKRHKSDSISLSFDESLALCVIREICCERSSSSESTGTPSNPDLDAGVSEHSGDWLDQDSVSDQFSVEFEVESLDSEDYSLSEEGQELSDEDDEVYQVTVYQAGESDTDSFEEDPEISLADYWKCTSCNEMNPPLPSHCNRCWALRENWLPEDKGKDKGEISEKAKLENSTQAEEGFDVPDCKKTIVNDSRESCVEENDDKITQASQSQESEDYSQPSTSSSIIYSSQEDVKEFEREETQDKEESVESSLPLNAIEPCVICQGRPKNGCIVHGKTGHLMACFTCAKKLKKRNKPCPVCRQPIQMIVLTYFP
CSC inhib = blocks cancer stem cells; cancer stem cell-like cells viability, luminescence; hit rate 1.1% among 300,000; inhibition, % at 7.5 µM; AID 2717; in the data active means inhibition above about 75%; tested in HMLE shEcad cells
SKKanGAS inh = inhibitors of SKKanGAS S. pyogenes growth in kanamycin (SK-promoter or general growth effect); inhibition, % at 7.5 µM; AID 1662; BacTiter-Glo, 6 h; hit rate 1.3% among 300,000;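 active means mean replicate score, as percent of positive control median, at least 50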;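 further: strain carries kanamycin resistance gene driven by streptokinase promoter and grows in 40 µg/ml kanamycin; loss of luminescence reflects streptokinase promoter inhibition or plain growth inhibition; 0% = median of DMSO wells and 100% = positive control at its reference dose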
Mdm2 MdmX conf = confirmation of human Mdm2/MdmX interaction inhibitors; shares compounds with Mdm2 MdmX PPI; Mdm2-MdmX binding, luminescent assay; inhibition, % at 8 µM; hit rate 55% among 10,000; in the data active means inhibition above about 40%
FLuc counter = full-length luciferase inhibition in Mdm2/MdmX counter-screen; hit rate 77% among 6,200; inhibition, % at 8 µM; SaOS-2 full-length luciferase counterscreen, luminescence; AID 504607; shares compounds with Mdm2 MdmX PPI;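 active means mean inhibition at 8 µM reaching about 37%, which flags the compound as non-specific, limit read from the data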;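 further: p53-null SaOS-2 cells with luciferase driven by a doxycycline-inducible promoter; compound on cells about two nights before reading with doxycycline added after day one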
The depositor's hits bear a star; ? = inconclusive; . = not tested or not shown; ! = not active in a repeat. Rows were chosen to be rich in hits. Some 5.4% of all compounds tested hit in one or more screens of this group.

SMILES	Beta cell apopt	Calb FLC	MPTP inh	Mdm2 MdmX PPI	CSC inhib	SKKanGAS inh	Mdm2 MdmX conf	FLuc counter
Cc1ccc(C)c(Cn2c3ccccc3c3cnn(CC(=O)NCCCN4CCCCC4)c(=O)c32)c1	8	9	5	92*	-13	13	48*	48*
CCCCCn1c(=N)n(CC(O)COc2ccccc2OC)c2ccccc21 (stereo unspecified)	21	1	46	61*!	4	-6	28	.
Cc1ccc2c(C)nc(Nc3nc(CSc4nc5ccccc5[nH]4)cc(=O)[nH]3)nc2c1	90*	?	1	59*	61	4	58*	32
O=C1c2cccc3c([N+](=O)[O-])ccc(c23)C(=O)N1c1ccccn1	.	7	0	96*	105*	4	63*	15
CC1CCCC(NC(=O)CN2C(=O)c3cccnc3Oc3ccc(Cl)cc32)C1C (stereo unspecified)	-1	4	-1	9	-14	9	.	.
CCOC(=O)c1ccc(-c2ccc(/C=N/NC(=O)CN(c3ccccc3Br)S(C)(=O)=O)o2)cc1	8	0	1	51*	41	30	-4	.
Cc1nnc2c3ccccc3c(-c3cccs3)nn12	-7	-25	-1	54*	-5	13	35	53*
Cc1cc(C)c2ccc3c(C)c(C)nc3c2[nH]1	-3	-35	2	70*	21	.	42*	45*
Cc1oc(-c2ccc(Cl)cc2)nc1CN1CCC(C(=O)NCCCN2CCOCC2)CC1	-10	5	-3	22	7	4	.	.
COc1ccc(C(=O)N2CCCC(c3cc(C(=O)NCc4cccnc4)no3)C2)cc1 (stereo unspecified)	.	.	1	.	.	.	.	.
O=C(CSc1ccc(Cl)cc1)N/N=C/c1cccnc1	3	-9	-2	14	-9	1	.	.
COc1ccc(NC(=O)CSc2nc3nc(C)cc(C)c3c(=O)[nH]2)cc1	.	15	0	6	9	27	.	.
O=C(N/N=C/c1cc([N+](=O)[O-])ccc1O)c1cccc2ccccc12	102*	39	1	62*	11	94*	68*	43*
CCC1C(=O)N=C(SCC(=O)Nc2nc3ccccc3s2)NC1=O (stereo unspecified)	-2	6	-2	72*	-21	-5	18	.
Cn1ccnc1SC(C(=O)O)c1ccccc1 (stereo unspecified)	-1	6	1	11	-13	2	.	.
COc1cc2c(cc1OC)-c1cc(Nc3ccc4c(c3)OCCO4)nc(=O)n1CC2	21	-3	1	68*	18	10	45*	52*
COc1ccccc1N(CN1C(=O)c2ccccc2C1=O)C(=O)c1cccc(C)c1	-3	1	1	-10	-9	14	.	.
Cc1ccc(OCc2nnc(SCC(=O)Nc3nccs3)n2-c2ccccc2)cc1C	3	-13	-1	55*	-13	-4	25	.
CCCCCn1c(N2CCN(c3cccc(Cl)c3)CC2)nc2c1c(=O)[nH]c(=O)n2C	18	4	-3	40	5	47	.	.
Cc1c2ccccc2nc2ccccc12	-11	1	9	27	17	9	.	.
O=C(c1ccccc1)c1nn(-c2ccc(Cl)cc2)c(=O)cc1C(F)(F)F	11	17	-2	95*	108*	2	78*	56*
CC(C)n1cc(CN2CCC(C(=O)Nc3cccc(-c4cccc(Cl)c4)c3)CC2)cn1	7	21	0	99*	31	-5	47*	66*
CCn1c2ccccc2c2cc(NC(=O)c3cc(OC)c(OC)c(OC)c3)ccc21	.	14	2	69*	.	0	62*	119*
COc1ccc(Cn2nnnc2C(C(C)C)N2CCc3ccccc32)cc1 (stereo unspecified)	1	2	2	18	11	-5	.	.
O=C1CN(C(=O)c2cccc(Br)c2)c2ccccc2N1	1	8	-3	53*	35	7	62*	52*
SMILES	Beta cell apopt	Calb FLC	MPTP inh	Mdm2 MdmX PPI	CSC inhib	SKKanGAS inh	Mdm2 MdmX conf	FLuc counter
COc1ccccc1C(CCNCc1ccccc1)c1ccc(OC(C)C)cc1 (stereo unspecified)	23	-1	4	61*	58	7	36	.
CCOC(=O)C1=C(N)Oc2cc(O)ccc2C1c1cccnc1 (stereo unspecified)	-4	-31	2	24	-19	3	.	.
Cc1cccc(C)c1Oc1nc(-c2ccccc2)ncc1S(=O)(=O)c1ccccc1	7	-2	4	52*	33	51*	3	.
CCCCNC(=O)Nc1ccc(C2SCCS2)cc1	0	-5	27	-41	2	5	.	.
COC(=O)c1ccc2c(=O)n(CCCCCC(=O)N3CCN(c4ccc(F)cc4)CC3)c(=O)[nH]c2c1	-3	-11	12	67*	-5	19	35	.
O=C(COC(=O)c1nc(Cl)c(Cl)c(Cl)c1Cl)c1ccc[nH]1	.	18	-2	73*	12	-13	32	.
Cc1c(O)ccc(/C=N/Nc2nc(-c3cccnc3)nc3ccccc23)c1O	24	0	10	66*	48	0	59*	70*
CCCCNC(=O)c1c(N)n(/N=C/c2ccccn2)c2nc3ccccc3nc12	0	4	.	60*	4	10	36	72*
CCOC(=O)/C=c1\s/c(=C\c2ccccc2C)c(=O)n1CC(=O)NCc1ccc2c(c1)OCO2	9	-5	1	92*	45	9	67*	44*
CCCc1nc2ccccc2c(C(=O)OCC(=O)Nc2cccc(S(=O)(=O)N3CCOCC3)c2)c1CC	7	-3	11	40	10	19	.	.
O=C1CCCN1CCc1cccc2ccccc12	.	.	0	.	.	.	.	.
O=[N+]([O-])c1c(Nc2ccc(O)cc2)cc(Cl)c2nonc12	100*	87*	2	100*	91*	-9	100*	1
CCN(CC)S(=O)(=O)c1ccc(-c2nnc(SCC(=O)N3CCOCC3)o2)cc1	1	-14	0	-16	-14	-5	.	.
O=C(CCCCl)Oc1ccc2cc(-c3ccc4ccccc4n3)c(=O)oc2c1	-2	-24	11	-64	29	-14	.	.
O=C(c1cccc(Cl)c1)c1nn(-c2ccccc2)c(=O)cc1C(F)(F)F	107*	16	4	77*	57	-8	32	.
COc1ccc(C(O)c2nc(-c3ccc(C)c(C)c3)cs2)cc1 (stereo unspecified)	.	.	3	.	.	.	.	.
CCOC(=O)c1sc(NC(=O)CSCc2c(C)noc2C)nc1C	4	.	1	-21	-7	.	.	.
CN(C(=O)CCCN1C(=O)c2cccc3cccc(c23)C1=O)c1ccccc1	10	22	4	16	-16	-3	.	.
O=C(COc1ccc(C(=O)O)cc1)Nc1cccc(C(F)(F)F)c1	.	-19	-1	17	.	2	.	.
